In the library only some 1.9% were active in any assay of this set; here they are far more common.
PERK inhibitor: inhibitors of human PERK kinase. Q9NZJ5. inhibition, % at 5.6 µM. 220,000 compounds, 0.17% hits. CHO PERK-DD fusion, SEAP luminescence translation reporter;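 active = inhibition above the mean inhibition of all tested compounds plus 3 SD, set separately per screening campaign, cut at about 2.9% in these data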;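 also: PERK kinase domain activated by AP20187 dimerizer at 100 nM; 0% = DMSO with dimerizer and 100% = rapamycin at 8.4 µM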
PABP FP inh: PABP-poly(A) binding inhibition | P11940 | PABP-poly(A) RNA binding, fluorescence polarization | inhibition, % at 35 µM | 290,000 compounds, 1% hits | AID 2014;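 also: calls also rest on retests at 20 µM and on dose response follow-up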
GRK2 aptamer HTS: inhibitors of human GRK2 displacing RNA aptamer; bead flow cytometry, FAM-aptamer displacement from GRK2; inhibition of aptamer binding, % at 10 µM; 330,000 compounds, 0.59% hits; AID 488847;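 active = inhibition of aptamer binding above 40%, roughly 3 SD of noise, on plates passing a quality check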;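 also: median bead fluorescence of bound FAM aptamer so fluorescent compounds give negative values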
PABP1 MLLE inh: inhibitors of microRNA-mediated deadenylation, human PABP1 MLLE binding | inhibition, % at 20 µM | GST-MLLE / FITC-PAM2 fluorescence polarization | 360,000 compounds, 0.36% hits; in the data active = inhibition above about 35%, passing the limit was not always enough;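 also: plate controls were DMSO wells with GST-MLLE for no effect and wells lacking GST-MLLE protein for full effect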
eIF4H inh: inhibitors of RNA binding by human eIF4H; 290,000 compounds, 0.94% hits; eIF4H fluorescence polarization binding assay; Q15056; inhibition, % at 35 µM;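 also: calls also rest on retests at 20 µM and on dose response follow-up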
Numbers without * were called inactive; ? = inconclusive; nt = not tested or not shown; + = active, no number. Unless noted, no rule for the calls is given here.

SMILES	PERK inhibitor	PABP FP inh	GRK2 aptamer HTS	PABP1 MLLE inh	eIF4H inh
O=C(O)c1ccccc1SC1CC(=O)N(c2cccc3ccccc23)C1=O (stereo not drawn)	1	-2	nt	40*	0
Cc1ccc(-n2c(N)c(C(N)=O)sc2=S)c(C)c1	1	16	5	35	60*
NC(=O)c1ccc(-n2nnnc2SCC(=O)Nc2ccccc2F)cc1	nt	-2	0	12	-3
CC(=O)Nc1ccc(NC(=O)COC(=O)c2c3c(nc4ccccc24)CCN(Cc2ccccc2)C3)cc1	0	31	0	-11	2
CCOC(=O)c1sc(N=NC2=C(O)CC(C)(C)CC2=O)c(C(=O)OCC)c1C	0	-2	1	49	60*
Oc1c(Br)cc(Br)cc1/C=N/Nc1ccc(Cl)nn1	nt	10	6	2	-6
COc1cccc(/C=C2\SC(=O)N(CC(=O)NC3C=CS(=O)(=O)C3)C2=O)c1 (stereo not drawn)	nt	2	0	41*	10
Cc1ccccc1NC(=O)N(O)C1(C#N)CCCCC1	nt	nt	nt	7	nt
C=C(C)C(=O)NC1=NN(c2ccccc2)C(=O)C1	1	-2	3	15	10
CCc1nnc(NC(=O)CSc2sc3c(O)cc(=O)[nH]c3c2C#N)s1	nt	76*	9	-27	90*
FC(F)(F)C(F)(F)c1nc2nc(Cl)c(Cl)nc2[nH]1	nt	nt	nt	-5	nt
CN(C)c1ccc([C@@H]2[C@@H]([N+](=O)[O-])[C@H]3C=Cc4ccccc4N3[C@H]2C(=O)c2ccc(Cl)cc2)cc1	1	44	16	-96	4
O=C1CC(c2ccccc2)Cc2nc(N3CCc4ccccc4C3)ncc21 (stereo not drawn)	0	-5	4	56*	-10
COc1ccc(OCc2cc(C(=O)O)c(C)o2)cc1	1	48*	64*	nt	?
CCc1ccc(NC(=O)c2noc3c2CCC3)cc1	0	44	0	4	83
Cc1cc(C)nc(/N=C2\NC(=O)CC(C(=O)O)N2c2ccc(F)c(Cl)c2)n1 (stereo not drawn)	1	5	0	nt	6
CC(C)C1C(=O)N(Cc2cn(CCC3OCCCO3)nn2)CCS(=O)(=O)N1Cc1ccc(-c2ccc(Cl)nc2)cc1 (stereo not drawn)	nt	nt	nt	-4	nt
Cc1ccc2cc(CCNC(=O)c3ccco3)c(=O)[nH]c2c1C	0	124*	0	9	?
COc1ccc(C(=O)C2CCCN(Cc3ccc(C#CCCO)cc3)C2)cc1F (stereo not drawn)	0	10	0	15	11
O=C(NC(Cc1ccccc1)C(=O)N1CCCCCC1)c1ccccc1 (stereo not drawn)	nt	7	3	-13	-1
CCn1c(C)c(CS(=O)(=O)c2ccccc2)[nH]c1=O	1	-2	0	38*	0
COc1ccc(/C=C/c2ccc3ccccc3[n+]2C)cc1OC	nt	3	1	-149	-10
COc1ccc(N=C2S/C(=C\c3ccc(OC(C)C(=O)O)c(OC)c3)C(=O)N2CCc2c[nH]c3ccccc23)cc1 (stereo not drawn)	2	40*	nt	-7	?
Cc1ccc(C=C2C(Cl)=C(Cl)C(Cl)=C2Cl)cc1	2	84*	3	nt	102*
COc1cc(/C=C(\C#N)C(=O)Nc2ccc(C(=O)O)cc2)ccc1OC(=O)c1cccc(F)c1	nt	1	42*	-8	6
SMILES	PERK inhibitor	PABP FP inh	GRK2 aptamer HTS	PABP1 MLLE inh	eIF4H inh
O=C1NN(c2cccc(Br)c2)C(=O)/C1=C\c1ccc(O)cc1	nt	5	2	-4	0
O=C1NC(=O)C2(COC(c3ccccc3Cl)OC2)S1 (stereo not drawn)	0	-10	4	-10	-2
O=C(Nc1nccs1)c1cc(-c2ccco2)nc2ccccc12	0	+	1	-4	58
COc1ccc(CCNC(=O)Nc2nc(C(N)Cc3ccccc3)cs2)cc1OC (stereo not drawn)	nt	nt	nt	0	nt
COc1ccc(NC(=O)c2ccc(-c3ccc([N+](=O)[O-])cc3)o2)cc1OC	1	-8	2	10	-13
CCOC(=O)c1cnc(-n2[nH]c(C)cc2=O)[nH]c1=O	2	+	32	-5	100*
CC(C)(C)OC(=O)N1CCC(c2cc(=O)n3[nH]cc(C(=O)NC4CCCC4)c3n2)CC1	3.2*	8	0	5	-11
COc1ccccc1NC(=O)c1cc2cc(Br)ccc2cc1O	0	28	4	-6	80*
Cc1ccccc1NC(=O)/C(C#N)=C/c1ccc[nH]1	nt	-2	0	1	5
CC(=O)Nc1c(Nc2ccccc2)c2ccccc2oc1=O	0	0	0	47*	-7
CCC(=O)Nc1ccc2nc3c(=O)[nH]c(=S)[nH]c3nc2c1	nt	98*	36	38	112*
